# Laboratory results: ChEMBL document CHEMBL4513216, “Probing the Open Global Health Chemical Diversity Library for Multistage-Active Starting Points for Next-Generation Antimalarials” (ACS Infect Dis, 2020)
# In all, about 69,000 compounds went through this assay and about 8,600 (12%) showed an effect of 50% or more. Only a selection was taken, and strong results are over-represented in it overall.
# System: Plasmodium berghei
# Test: Screen against P. berghei liver stage (PbLuc), transformed with Luciferase, at 10uM
# Format: functional, HepG2
# Settings: tested at 10 uM
row,SMILES,INHIBITION
1,CC(C)n1cc(S(=O)(=O)N2CCCC(N3CCCCC3)C2)cn1 (centres undefined),2.4%
2,CN(C)c1cc(CNC(=O)Nc2nncs2)ccn1,-2.19%
3,CCNC(=O)CN(CC)C(=O)c1cc(-c2cccc(Cl)c2)no1,21.5%
4,O=C(c1cccnc1)N1Cc2ccccc2OCC1Cn1ccnc1 (centres undefined),24.8%
5,CC1CCN(c2ccc(NC(=O)CCn3cccn3)cc2)CC1,11.3%
6,COC(=O)CCNC(=O)c1nnn(-c2ccc(C)cc2)c1C1CC1,49.8%
7,CN1CCC(N2CCC(C(=O)N(C)C)CC2)CC1,28.5%
8,NC(=O)c1ccc(C2CCCN2C(=O)CCn2nnc3ccccc32)s1 (centres undefined),7.6%
9,CC(C)(C)n1cc(C2=CCN(CCN3CCCCCC3)CC2)cn1,0.734%
10,CCCc1nc(C(=O)N2CCCn3nc(CCC(=O)O)cc3C2)cs1,-9.86%
11,Cc1ccsc1CN(CCCN(C)C)Cc1ccccn1,2.6%
12,COc1ccccc1CCN(C)C(C)c1nc(-c2cccnc2)no1 (centres undefined),68.1%
13,Cc1nc2ccccc2n1Cc1cc(C(=O)N2C[C@@H](C)O[C@@H](C)C2)no1,74%
14,CCC(NC(=O)CCCNC(=O)OC)c1cc(F)ccc1F (centres undefined),-13.6%
15,CCc1ccc(-n2nnc(C(=O)O)c2-c2ccncc2)cc1,6%
16,O=C(NCc1ccccc1Cn1cncn1)C1CCC1,11.4%
17,CCc1c(C)nc2cc(C3CCN(Cc4cccnc4)C3)nn2c1O (centres undefined),-33.4%

row,SMILES,INHIBITION
1,CCCn1nc(C)c(-c2cncn2CCN(C)C2CCCC2)c1C,-0.232%
2,CCN(CC)Cc1cc(C(=O)N2CCCC(CC)(C(=O)O)C2)c(C)o1 (centres undefined),29.9%
3,CCc1cc(CN(C)Cc2nc(-c3ccc(OC)cc3F)oc2C)on1,39.9%
4,COc1ccc(NC(=O)Cn2ccc3c(=O)n(C)ccc32)cc1OC,-14.2%
5,Cc1nccn1[C@@H]1CC[C@@H](NC(=O)CCCn2cccn2)[C@H]1O,4.13%
6,Fc1cccc(-n2ccc(CN3CCCC3Cn3cncn3)n2)c1 (centres undefined),-19.4%
7,Cc1nnc(N2C[C@H](C(=O)NCc3ccco3)[C@@H]3CCO[C@@H]3C2)s1,15.4%
8,CCc1nnc2n1CCN(C(=O)c1ccc3[nH]nnc3c1)C2,-1.85%
9,Cc1ccc2[nH]c([C@H]3CCN(CC4CCCCC4)C3)nc2c1,51.9%
10,Cn1ncc(C(=O)O)c1C(=O)Nc1nc2ccccc2s1,45.4%
11,COc1nn(C)cc1C(=O)N1CCC(c2nnc(-c3ccsc3)o2)CC1,43.3%
12,CN(C)C[C@@H]1C[C@@H]2CN(Cc3nccn3C)CC[C@@H]2N1CC1CC1,51.2%
13,CN1CCN(Cc2nc3ccccc3[nH]2)[C@H]2CS(=O)(=O)C[C@H]21,-1.64%
14,O=C(N1CCCC1)N1C[C@H]2CCC[C@@]2(COCc2ccccn2)C1,63.8%
15,Cc1cc2c(cc1Cl)C=CC1(CCN(CC(=O)N3CCOCC3)CC1)O2,15.1%
16,CN(C)CC1(O)CCN(Cc2cnc3c(-c4ccccc4)cnn3c2)C1 (centres undefined),20.2%
17,Cc1c(C(=O)NC2=NCCS2)cnn1-c1ccc(Br)cc1,-156%
